Holding throughout (assay): PBM binding z-score (relative to random genomic background probes); higher = stronger binding; sequences stand for … in GC…GCGATTGACAGCGTAGAATGAAGG
In experiment [1] the test system is RARb homodimer (NR concentration 270 nM). A digest of the protocol:
(§1)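 Custom Agilent 4×180K protein-binding microarrays carried double-stranded probes. Their 34-nt variable regions held direct-repeat seeds, single-nucleotide variants, half-site ablations and random human genomic background sequences. Arrays were incubated 1 h with ligand-free nuclear receptor dimers in PBS pH 7.4, 2% milk, 0.02% Triton X-100, 1 mM DTT, 0.2 mg/mL BSA and 0.4 mg/ml salmon testes DNA. Antibodies against each partner (one per run) detected binding, and scanned fluorescence was regression-normalized. Binding z-scores use random background probes as reference.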

The subject of experiment [2] is RARg:RXRa (NR concentration 270 nM, RXRa partner concentration 90 nM). A digest of the protocol: as §1
Experiment [3] deals with RARg homodimer (NR concentration 270 nM). The method in brief: as §1
In experiment [4] the test system is RXRa DBDmut IVT, anti-RXR (DBD mutation: RXRa K156A/R161A, NR concentration 90 nM). The method in brief:
as §1

The subject of experiment [5] is RXRa homodimer (NR concentration 180 nM). A digest of the protocol: as §1
For experiment [6], the system named is THRa:RXRa (NR concentration 90 nM, RXRa partner concentration 90 nM). The method in brief:
as §1

Experiment [7] concerns THRa homodimer (NR concentration 90 nM). The method in brief:
as §1

Experiment [8] relates to VDR:RXRa (NR concentration 270 nM, RXRa partner concentration 90 nM). A digest of the protocol:
as §1

Experiment [9] has as its system VDR homodimer (NR concentration 270 nM). The method in brief:
as §1

With AGAATGAGGTTATACGTAGATCTGGGAAGAAAGT, the PBM binding z-score amounted to 0.334 in experiment [1]; 1.39 in experiment [2]; 0.958 in experiment [3]; 1.1 in experiment [4]; 1.94 in [5]; 2.03 in experiment [6]. Besides, the results for the PBM binding z-score in [7], in [8] and in experiment [9] were 0.225, 1.07 and 0.724, respectively.
Regarding TAGCCTAGGTCATTGCGCCAGTATAGTACGCATC, the PBM binding z-score in experiment [1] amounted to 2.53; in experiment [2], 3.8; in [3], 3.99; in [4], 1.74; in experiment [5], 3; in experiment [6], 2.8. Further, the PBM binding z-score in experiment [7] is 1.07; in [8] it was 2.33; in experiment [9], 1.54.
TCATATAGGTAGTACAGGTGAAAGTCGGCATCTA: the PBM binding z-score in experiment [1] came to 0.475; in experiment [2], 0.549; in experiment [3], 0.317; in experiment [4], 1.32; in experiment [5] it was 1.02; in experiment [6], 0.404. In addition, the PBM binding z-score in [7] came to 0.361; in [8] it was 0.794; in experiment [9], 0.606.
For ATCTCTAGGGAAGACTCAGTTCAGTGAAGAACGC, the PBM binding z-score is 0.462 in [1]; -0.132 in experiment [2]; -0.0509 in experiment [3]; 0.532 in [4]; -0.129 in experiment [5]; 0.262 in experiment [6]. Also, the results for the PBM binding z-score in [7], in experiment [8] and in [9] were 0.318, 0.408 and 1.38, respectively.
Turning to CCTAGTTGGTCAGGAGGGCACACACCGGATATGA, the PBM binding z-score is 1.73 in experiment [1]; 1.52 in experiment [2]; 1.53 in experiment [3]; -0.604 in [4]; 0.657 in [5]; 0.623 in [6]. In addition, the PBM binding z-score turned out to be 0.029 in experiment [7], 0.458 in experiment [8] and 0.549 in experiment [9].
Take CCAGACAGGTGAGTAGGTAACTCAGCCTCGATTA: the PBM binding z-score turned out to be 0.326 in experiment [1]; 0.196 in experiment [2]; 0.224 in [3]; 0.331 in experiment [4]; 0.246 in experiment [5]; 0.0417 in experiment [6]. In addition, the figures for the PBM binding z-score in experiment [7], in experiment [8] and in experiment [9] were 0.159, -0.168 and -0.162, respectively.
As to ACTAGTTGGGCAGCTGAGGTCACACACAATTCGG, the PBM binding z-score was 3.83 in experiment [1]; 3.56 in experiment [2]; 3.17 in experiment [3]; 1.21 in [4]; 3.56 in experiment [5]; 4.63 in experiment [6]. Moreover, the figures for the PBM binding z-score in [7], in experiment [8] and in [9] were 4.73, 3.72 and 2.9, respectively.
For the sequence CTACCCAGGTGAACAAGGTCGTTGATTACTATTC, the PBM binding z-score in experiment [1] was 1.57; in [2] it was 1.18; in experiment [3], 0.941; in experiment [4] it was 0.701; in experiment [5] it was 1.46; in experiment [6] it was 2.94. The results for the PBM binding z-score in experiment [7], in experiment [8] and in experiment [9] were 1.87, 5.31 and 1.92, respectively.
Regarding CGTCCAAGGTCAAGGCCAGTGAAAGAGACTCGAA, the PBM binding z-score was determined as 3.8 in experiment [1]; 5.88 in [2]; 6.13 in experiment [3]; 3.31 in experiment [4]; 5.24 in experiment [5]; 3.71 in experiment [6]. Besides, the PBM binding z-score in [7] was determined as 2.15; in experiment [8], 3.69; in experiment [9], 1.61.
Take AATACAGGGTCATCGTATGCCAGAGTACGCACAG: the PBM binding z-score in experiment [1] was 3.1; in experiment [2], 5.61; in experiment [3], 4.95; in experiment [4], 3.42; in experiment [5], 6.33; in [6], 3.67. Also, the PBM binding z-score in experiment [7] stood at 1.21; in experiment [8], 5.08; in experiment [9] it was 3.64.
Turning to GGAACGAGGGCAAGTTTATAGCAGAGTTTGATGG, the PBM binding z-score in experiment [1] was found to be 1.78; in [2], 1.5; in [3], 2.19; in experiment [4], 2.62; in experiment [5] it was 0.81; in experiment [6], 1.07. Further, the values for the PBM binding z-score in experiment [7], in experiment [8] and in experiment [9] were 0.0695, 1.32 and 2.89, respectively.
In the case of TCTAGTAGGTTACCAATGGGGCATTCAGCTTTCT, the PBM binding z-score in experiment [1] was 0.934; in experiment [2], 1.47; in experiment [3], 0.705; in experiment [4], 1.13; in [5], 0.88; in experiment [6] it was 0.163. The PBM binding z-score was -0.277 in experiment [7], 0.81 in experiment [8] and 0.254 in experiment [9].
As to GTATCAAGGTGAATAGGTCGTTGATGAGTAGGCG, the PBM binding z-score in experiment [1] came to 1.83; in experiment [2], 2.77; in experiment [3], 1.78; in experiment [4], 0.056; in experiment [5], 1.81; in experiment [6], 2.29. Moreover, the PBM binding z-score amounted to 0.898 in [7], 1.1 in experiment [8] and 0.555 in experiment [9].
Consider CCTAGTTGGTCAGGAGATCACACACCGGATATGA, for which the PBM binding z-score in experiment [1] is 0.781; in experiment [2] it was 0.628; in experiment [3], 1.01; in experiment [4], 0.108; in [5], 0.347; in [6], -0.184. For the same sequence, the PBM binding z-score in experiment [7] is 0.385; in experiment [8], 0.242; in experiment [9] it was 0.435.
Regarding AGAATGAGCTTATACGTAGATCAGGGAAGAAAGT, the PBM binding z-score in experiment [1] is -0.75; in experiment [2] it was -0.102; in experiment [3], -0.0616; in experiment [4], -0.769; in experiment [5] it was -0.13; in experiment [6], -0.46. The PBM binding z-score is -0.669 in experiment [7], -0.451 in [8] and -0.447 in experiment [9].
For the sequence AAAATGAGGTTACCAAAGATCAGGGAAACGCTTG, the PBM binding z-score in [1] was found to be 0.885; in [2], 2.37; in experiment [3] it was 1.81; in experiment [4], 1.54; in experiment [5], 2.93; in experiment [6], 3.06. Besides, the PBM binding z-score was found to be 0.766 in experiment [7], 1.94 in [8] and 0.152 in [9].

Source of the values: the supplement of paper PMC6555819.
